# Compound activity (PubChem BioAssay)
# The full list was thinned out, with hits kept by preference.
# GBA enhancer – increases beta-glucosidase activity in Gaucher fibroblasts; L444P Gaucher fibroblasts, 4-MU-glucoside fluorescence, 3 days; activation, % at 10 µM; 30,000 tested, 0.44% active; P04062; in the data active means activation above about 65%;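 further: 0% = vehicle wells and 100% = positive control wells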
# Target sequence (P04062 whole entry L483P): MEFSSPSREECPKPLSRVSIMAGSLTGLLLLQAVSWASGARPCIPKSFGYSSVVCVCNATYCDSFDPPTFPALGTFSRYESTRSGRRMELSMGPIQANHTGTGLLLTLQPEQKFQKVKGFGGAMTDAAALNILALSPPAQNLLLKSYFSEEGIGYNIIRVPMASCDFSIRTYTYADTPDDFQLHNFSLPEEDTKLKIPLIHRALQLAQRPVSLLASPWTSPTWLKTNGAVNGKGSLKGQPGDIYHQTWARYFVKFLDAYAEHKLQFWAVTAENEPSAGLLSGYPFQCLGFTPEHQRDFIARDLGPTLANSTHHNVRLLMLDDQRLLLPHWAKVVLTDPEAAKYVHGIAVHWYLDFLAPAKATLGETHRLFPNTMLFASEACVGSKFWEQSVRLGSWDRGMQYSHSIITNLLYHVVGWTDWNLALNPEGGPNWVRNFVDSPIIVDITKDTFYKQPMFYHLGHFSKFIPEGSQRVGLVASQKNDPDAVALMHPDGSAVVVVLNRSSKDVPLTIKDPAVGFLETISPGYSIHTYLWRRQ
# * hit, by the source's call.
SMILES,GBA enhancer
CN(C)c1ccc(-c2nc3ccccc3n2C)cc1,81*
Cc1nc(SCC(=O)Nc2c(C)n(C)n(-c3ccccc3)c2=O)n[nH]1,-16
Cc1c(Cl)cccc1N(CC(=O)N1CCCCCC1)S(C)(=O)=O,-9
Cc1ccc(-n2c(C)nc3c(cnn3-c3ccc(F)cc3)c2=O)cc1C,-10
CC1CCC(C(=O)NC(C(=O)NCCCN2CCOCC2)C(C)C)CC1 (configuration not stated),68*
O=C(COc1cccc2cccnc12)Nc1nccs1,-7
COc1ccc(CN(C(=O)c2ccco2)c2ccc(C)cc2)cc1OC,5
CCOC(=O)c1c(C)n(C)c2ccc(OCC(O)Cn3nc(C)c(Br)c3C)cc12 (configuration not stated),-18
CCOCCCn1c(=N)c(C(=O)NCc2ccc3c(c2)OCO3)cc2c(=O)n3ccccc3nc21,-15
N#CCc1ccc(NC(=O)Nc2cccc(Cl)c2)cc1,70*
CC(C)(C)NC[C@H](O)COc1nsnc1N1CCOCC1,-31
Cc1cccn2c(=O)c(C=Nc3ccc(Cl)cc3)c(NCCO)nc12,68*
CN1CCN(S(=O)(=O)c2ccc(NC(=O)Nc3cccc(Cl)c3)cc2)CC1,2
COCc1cc(C)nc(NC2CCCCC2)c1C#N,101*
O=C(CN(C(=O)CCC(=O)Nc1nccs1)c1ccc(F)cc1)NCc1ccco1,6
OC(COc1ccc(Cl)c2ccccc12)CN1CCN(c2ccccn2)CC1 (configuration not stated),2
O=C(CN1CCN(c2ccc(F)cc2)CC1)N1CCOCC1,-65
COc1cc(C(=O)COC(=O)Cc2cnc3sccn23)cc(OC)c1OC,-15
CCCCNC(=O)C1CCCN(S(=O)(=O)c2ccc(-n3cnnn3)cc2)C1 (configuration not stated),-7
CCOc1ccc(S(=O)(=O)Nc2cc(OC)ccc2OC)cc1,-63
Cc1cc(NS(=O)(=O)c2ccc(NC(=O)CCN3C(=O)c4ccccc4C3=O)cc2)no1,93*
Cc1cc(C)nc(-n2nc(C)cc2NC(=O)c2cc3ccccc3oc2=O)n1,114*
Cc1ccc(N2CCCn3c2nc2c3c(=O)n(CCN3CCOCC3)c(=O)n2C)cc1,-6
O=C(NCCCN1CCOCC1)c1cc(-c2ccc(Br)cc2)on1,15
COC(=O)c1cccc(N(C(=O)CNC(=O)c2ccco2)C(C(=O)NC2CCCC2)c2ccco2)c1 (configuration not stated),-1
SMILES,GBA enhancer
COc1cccc2cc(C(=O)N3CCc4ccccc43)c(=O)oc12,7
CC1(C)Oc2ccc(C(=O)NC3CCCC3)cc2N(CC(=O)NC2CCCC2)C1=O,-12
Cc1ccccc1CS(=O)(=O)Cc1ccc(C(=O)NCCCN2CCCC2=O)o1,13
Cc1ccc(C)c(NC(=O)C2CC(O)CN2C(=O)OC(C)(C)C)c1 (configuration not stated),72*
O=C(Nc1ccccc1N1CCOCC1)c1ccc2ccccc2n1,20
CCOC(=O)C1=C(C)OC(N)=C(C#N)C1c1c(C)nn(-c2ccccc2)c1Cl (configuration not stated),-7
COCc1nnc(NC(=O)c2ccc(S(=O)(=O)N3CCCCCC3)cc2)o1,2
COc1cccc(NC(=O)C2C3C=CC4(O3)C2C(=O)N(C(C)C)C4C(=O)NC2CCCCC2C)c1 (configuration not stated),68*
CCCn1c2ccccc2c2nnc(SCC(=O)OCC)nc21,-6
COc1ccc(CNC(=O)CN(CC2CCCO2)C(=O)CNS(=O)(=O)c2ccccc2)cc1 (configuration not stated),-7
Cc1noc(C)c1C(=O)NCc1cccs1,1
CN1/C(=C\C(=O)CN2C(=O)NC3(CCCCCC3)C2=O)C(C)(C)c2ccccc21,-17
CCOc1ccc2[nH]c(=O)c(CN(Cc3ccc(F)cc3)C(=O)N3CCCC3)cc2c1,14
O=C(CSc1nnc(Cc2cccs2)n1C1CCCCC1)N1CCCc2ccccc21,13
CC(C)n1nnnc1SCC(=O)Nc1ccccc1N1CCOCC1,-14
COc1ccc(S(=O)(=O)NCCc2csc(C)n2)cc1C,-6
COC(=O)c1ccccc1NC(=O)CN1CCN(C23CC4CC(CC(C4)C2)C3)CC1,8
COCCN(CCOC)S(=O)(=O)c1ccc(C(=O)Nc2nnc(C)o2)cc1,-9
COc1ccc(/C(O)=C(\C#N)c2nc3ccccc3n2C)cc1OC,2
CCOC(=O)N1CCC(NC(=O)c2cc(S(=O)(=O)N3CCCC3)cn2C)CC1,14
CCN(CC)C(=O)CSc1nnc(-c2ccco2)n1Cc1ccco1,-8
O=C(O)CS(=O)(=O)c1ccc(Oc2ccc(S(=O)(=O)CC(=O)O)cc2)cc1,-12
COCCn1c(=N)c(C(=O)NCCc2ccc(OC)cc2)cc2c(=O)n3cccc(C)c3nc21,-24
CCN1CCN(S(=O)(=O)c2cc(OCC(=O)NC3CCCCC3)c(C)cc2Cl)CC1,18
COc1ccc(NS(=O)(=O)c2cccc3cccnc23)cc1,-19
SMILES,GBA enhancer
O=C(Nn1c(C2CCC2)nc2ccccc2c1=O)C1CCC1,-23
Cc1ccc2c(c1)C1C=CCC1C(C(=O)O)N2 (configuration not stated),10
CC(C)(C)NC(=O)CSc1nnc(-c2ccco2)n1Cc1ccco1,78*
Cc1cc(=O)[nH]c(SCC(=O)Nc2nc3c(s2)CCCC3)n1,-36
O=C1OCCN1CCN(CN1C(=O)CCC1=O)CN1C(=O)CCC1=O,-15
COc1ccc(CNC(=O)CN(CC2CCCO2)C(=O)CNS(=O)(=O)c2ccc(C)cc2)cc1 (configuration not stated),76*
COc1ccc(CN2CCN(C(=O)CN3C(=O)C4C5C=CC(C5)C4C3=O)CC2)c(OC)c1OC (configuration not stated),-10
COc1ccccc1N1CCN(C(=O)CSc2nnc3n2C(C)(C)Cc2ccccc2-3)CC1,27
O=C(CN(CCc1ccccc1)C(=O)CNS(=O)(=O)c1ccccc1)NCC1CCCO1 (configuration not stated),-7
O=C(Nc1ccccc1Cl)c1cc(S(=O)(=O)N2CCCC(C(=O)O)C2)ccc1F (configuration not stated),-24
O=C(NCc1ccc2c(c1)OCO2)c1c[nH]c2ccc(S(=O)(=O)N3CCOCC3)cc2c1=O,-6
O=C(NC1CCCC1)C(c1ccncc1)N(Cc1cccs1)C(=O)c1csnn1 (configuration not stated),-15
c1ccc(Cn2nnnc2-c2ccco2)cc1,0
Nc1nonc1-c1noc(CCCCCN2C(=O)c3ccccc3C2=O)n1,479*
FC(F)(F)c1cc(-c2ccco2)nc(NCc2ccco2)n1,6
Cc1cccc(NC(=O)C2CC(O)CN2C(=O)OCc2ccccc2)c1 (configuration not stated),21
COC(=O)CN1CCN(C(=O)c2ccc(F)cc2)c2ccccc2C1,106*
CCCC(=O)n1nc(-c2ccc(OC)cc2)nc1N,21
O=C(Nc1nnc(-c2ccccc2)o1)NC1CCCCC1,33
Cc1ccc(-n2c(SCC(=O)NCc3cccs3)nnc2-c2ccoc2C)cc1,-8
Cc1ccc2c(c1)C1OCCC1C1N2C(=O)C2C(C(=O)O)C3C=CC21O3 (configuration not stated),-46
O=C(NC1CCCC1)C1CCN(S(=O)(=O)c2cccc3cccnc23)CC1,4
O=C(NCc1n[nH]c(=S)n1-c1ccccc1)c1ccco1,32
